# Data reported in PubChem BioAssay (Tox21).
# Results filed as inconclusive are left out. Where a call stands in place of a potency, no number is given. Values without a mark were called inactive. The source made the active and inactive calls. Unless noted, the call rests on the fitted dose curve.
# Key:
# [1] = qHTS assay to identify small molecule agonists of the NFkB signaling pathway (AID 1159509; active means well fitted curve in the direction sought with a large enough effect in the signal ratio in the repeat runs, not every such curve was filed as active; the % refers to the signal ratio; further: series mostly up to about 61 µM)
# How it was run: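 NFkB-bla ME-180 cells with a beta-lactamase reporter under an NF-kB response element were plated overnight, treated with compounds in DMSO for 5 hr at 37 C, then loaded with FRET substrate for 1.5 hr at room temperature.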
# [2] = qHTS assay to identify small molecule agonists of the NFkB signaling pathway - cell viability counter screen (AID 1159515); further: series mostly up to about 61 µM; nearly all actives have a fitted effect of over 55% in size
# How it was run: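 NFkB-bla ME-180 cells, 2,000/well, plated overnight at 37 C; compound added for 5 hr at 37 C. Viability read in the same wells as the bla reporter, by CellTiter-Glo luminescence after 30 min at room temperature.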
# [3] = qHTS assay to identify small molecule agonists of the endoplasmic reticulum stress response signaling pathway (AID 1159516; active means well fitted activation curve with a large enough effect in the signal ratio in the repeat runs, not every such curve was filed as active; the % refers to the signal ratio)
# How it was run: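 CellSensor ESRE-bla HeLa cells, 1,500 per well, plated overnight, then exposed to compounds for 5 hr at 37 C. Beta-lactamase reporter read with LiveBLAzer B/G FRET substrate after 2 hr at room temperature, 405 nm excitation, 460 and 530 nm emission.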
# [4] = qHTS assay to identify small molecule agonists of the endoplasmic reticulum stress response signaling pathway - cell viability counter screen (AID 1159517);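 further: HeLa cells carrying an ER stress response element beta-lactamase reporter; series mostly up to about 61 µM; nearly all actives have a fitted effect of over 50% in size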
# How it was run: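 Cells, HeLa ESRE-bla; density, 1,500/well; dosing, 5 hr at 37 C, 5% CO2; readout, CellTiter-Glo luminescence after 30 min RT.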
# [5] = qHTS assay to identify small molecule antagonists of the retinoid-related orphan receptor gamma (ROR-gamma) signaling pathway - cell viability counter screen (AID 1159520; active means well fitted cell-killing curve with a large enough effect in the repeat runs; further: nearly all actives have a fitted effect of over 50% in size)
# How it was run: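 Cytotoxicity was read from cellular ATP (CellTiter-Glo luminescence) after 16 hr at 37 C with 1 uM doxycycline induction. The inducer was added 2 hr after compound transfer to Tet-on ROR gamma CHO cells.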
# [6] = qHTS assay to identify small molecule agonists of the AP-1 signaling pathway - cell viability counter screen (AID 1159525); further: nearly all actives have a fitted effect of over 55% in size
# How it was run: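 Luminescent ATP readout (Cell Titer Glo, 30 min RT), normalised to DMSO and tetra n-octyl ammonium bromide controls. Cells were ME-180 AP-1-bla in 0.5% dialyzed FBS Opti-MEM, with a 5 h, 37 °C compound exposure.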
# [7] = qHTS assay to identify small molecule agonists of the AP-1 signaling pathway (AID 1159526)
# [8] = qHTS assay to identify small molecule agonists of the vitamin D receptor (VDR) signaling pathway - cell viability counter screen (AID 743224; active means well fitted cell-killing curve with a large enough effect in the repeat runs; further: nearly all actives have a fitted effect of over 50% in size; further: potency means the concentration at half of the fitted maximal effect)
# How it was run: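 VDR-bla cells, 4 h after plating, exposed to compounds for 16 h at 37C; viability then read in the same wells as CellTiter-Glo luminescence after 30 min at room temperature, following the bla FRET read.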
# [9] = qHTS assay to identify small molecule antagonists of the vitamin D receptor (VDR) signaling pathway - cell viability counter screen (AID 743225; active means well fitted cell-killing curve with a large enough effect in the repeat runs; further: nearly all actives have a fitted effect of over 50% in size)
# How it was run: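 VDR-bla HEK 293T cells, 4 h pre-incubation at 37C, then compound plus 1-alpha,25-dihydroxyvitamin D3 (3 nM final) for 16 h. After the beta-lactamase FRET read, CellTiter-Glo was added to the same wells; luminescence after 30 min at room temperature.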
Structure (SMILES),outcome [1],outcome [2],outcome [3],outcome [4],Potency [5],outcome [6],outcome [7],Potency [8],Potency [9]
CCCC1C(CC)=CC(CC)=CN1c1ccccc1 (centres undefined),inactive,inactive,inactive,inactive,inactive,inactive,inactive,,
CNCCCC1c2ccccc2C=Cc2ccccc21,inactive,inactive,inactive,inactive,inactive,inactive,inactive,29.8 µM (active),
CC(C)(C)C(=O)C(Oc1ccc(Cl)cc1)n1ccnc1 (centres undefined),inactive,inactive,inactive,inactive,inactive,inactive,inactive,inactive,inactive
Cc1ccccc1N1C(=O)c2cc(S(N)(=O)=O)c(Cl)cc2NC1C (centres undefined),inactive,inactive,inactive,inactive,inactive,inactive,inactive,inactive,inactive
CC(Cl)C(Cl)Cl (centres undefined),inactive,inactive,inactive,inactive,inactive,inactive,inactive,inactive,inactive
O=c1[nH]c2ccc(S(=O)CCN3CCC(Cc4ccc(F)cc4)CC3)cc2o1 (centres undefined),inactive,inactive,inactive,inactive,inactive,inactive,inactive,inactive,inactive
Fc1c(F)c(F)c(Br)c(F)c1F,inactive,inactive,inactive,inactive,inactive,inactive,inactive,inactive,inactive
O=S(=O)(c1ccccc1)c1ccc(Cl)cc1,inactive,inactive,inactive,inactive,inactive,inactive,inactive,inactive,
CN(C(=O)C(Cl)Cl)c1ccc(OC(=O)c2ccco2)cc1,inactive,inactive,inactive,inactive,inactive,inactive,inactive,inactive,inactive
O=C(CCC1CCN(Cc2ccccc2)CC1)c1ccc2c(c1)NCCCC2,inactive,inactive,inactive,inactive,inactive,inactive,,,
Cc1ccc(Nc2nccc(N(C)c3ccc4c(C)n(C)nc4c3)n2)cc1S(N)(=O)=O,inactive,inactive,inactive,inactive,inactive,inactive,inactive,inactive,inactive
CCOC(=O)CC(=O)C(=O)OCC,inactive,inactive,inactive,inactive,inactive,inactive,inactive,inactive,
COc1ccc([C@@H]2Sc3ccccc3NC(=O)[C@@H]2O)cc1,inactive,inactive,inactive,inactive,inactive,inactive,inactive,inactive,inactive
CCCCC(CC)C(=O)OCCOCCOCCOCCOC(=O)C(CC)CCCC (centres undefined),inactive,inactive,inactive,inactive,inactive,inactive,inactive,inactive,
Oc1cc(O)c(Cl)cc1Cl,inactive,inactive,inactive,inactive,inactive,inactive,inactive,inactive,
CCCOc1ccc(S(=O)(=O)N2CCN(CC)CC2)cc1-c1nc2c(CC)n(Cc3ccccn3)nc2c(=O)[nH]1,inactive,inactive,inactive,inactive,inactive,inactive,inactive,inactive,inactive
Nc1ccc(S(=O)(=O)O)c(N)c1,inactive,inactive,inactive,inactive,inactive,inactive,inactive,inactive,
Cc1ccc(S(=O)(=O)NC2CCCCC2)cc1,inactive,inactive,inactive,inactive,inactive,inactive,inactive,inactive,inactive
C=C(C)C(=O)OCCOC(=O)CC(C)=O,inactive,inactive,inactive,inactive,inactive,inactive,inactive,inactive,
CC(N)CN (centres undefined),inactive,inactive,inactive,inactive,inactive,inactive,inactive,inactive,inactive
CNC(=S)NC,inactive,inactive,inactive,inactive,inactive,inactive,inactive,inactive,
CCOc1cc(N)c(Cl)cc1C(=O)NCC1CN(Cc2ccc(F)cc2)CCO1 (centres undefined),inactive,inactive,inactive,inactive,inactive,inactive,inactive,inactive,inactive
CCCCC(CC)COC(=O)COc1ccc(Cl)cc1C (centres undefined),inactive,inactive,inactive,inactive,inactive,inactive,inactive,inactive,inactive
CCOC(=O)c1ccccc1C,inactive,inactive,inactive,inactive,inactive,inactive,inactive,inactive,
Nc1ccc(C(=O)OCCCOC(=O)c2ccc(N)cc2)cc1,inactive,inactive,inactive,inactive,inactive,inactive,inactive,inactive,inactive
O=C(O)Cc1ccc(-c2ccccc2)cc1,inactive,inactive,inactive,inactive,inactive,inactive,inactive,inactive,inactive

Structure (SMILES),outcome [1],outcome [2],outcome [3],outcome [4],Potency [5],outcome [6],outcome [7],Potency [8],Potency [9]
CC(=O)[C@H]1CC[C@H]2[C@@H]3C=CC4=CC(=O)CC[C@@]4(C)[C@@H]3CC[C@]12C,inactive,inactive,inactive,inactive,inactive,inactive,inactive,inactive,inactive
CC1(C)C2=CCCC(C)(C)[C@]23CC[C@H]1C3,inactive,inactive,inactive,inactive,inactive,inactive,inactive,inactive,
CCOC(=O)c1ccccc1OC,inactive,inactive,inactive,inactive,inactive,inactive,inactive,inactive,inactive
C=CC(C)=CCC=C(C)C,inactive,inactive,inactive,inactive,inactive,inactive,inactive,inactive,inactive
COc1ccc(CCC(=O)c2c(O)cc(O[C@@H]3O[C@H](CO)[C@@H](O)[C@H](O)[C@H]3O[C@@H]3O[C@@H](C)[C@H](O)[C@@H](O)[C@H]3O)cc2O)cc1O,inactive,inactive,inactive,inactive,inactive,inactive,inactive,inactive,inactive
CSc1ccc(Oc2ccc(S(N)(=O)=O)cc2CN(C)C)cc1C,inactive,inactive,inactive,inactive,inactive,inactive,inactive,,
NC(=O)Nc1ccc(Cl)cc1,inactive,inactive,inactive,inactive,inactive,inactive,inactive,inactive,inactive
Nc1nc(Cl)nc2c1ncn2[C@@H]1O[C@H](CO)[C@@H](O)[C@@H]1F,inactive,inactive,inactive,inactive,inactive,inactive,inactive,inactive,inactive
COC(OC)(C(=O)c1ccccc1)c1ccccc1,inactive,inactive,inactive,inactive,inactive,inactive,inactive,inactive,inactive
CCOC(=N)CC(=O)OCC,inactive,inactive,inactive,inactive,inactive,inactive,inactive,inactive,inactive
CCC(Cc1ccccc1)(C(=O)c1ccc(N2CCOCC2)cc1)N(C)C (centres undefined),inactive,inactive,inactive,inactive,inactive,inactive,inactive,,
CCOC(=O)/C=C/C(=O)O,inactive,inactive,inactive,inactive,inactive,inactive,inactive,inactive,
CCCCCCOC(=O)CCCCCCCC(=O)OCCCCCC,inactive,inactive,inactive,inactive,inactive,inactive,inactive,inactive,
CN1C(=O)CC(C)(c2ccccc2)C1=O (centres undefined),inactive,inactive,inactive,inactive,inactive,inactive,,inactive,inactive
CN(C)CCOC1=Cc2ccccc2Sc2ccc(Cl)cc21,inactive,inactive,inactive,inactive,inactive,inactive,,inactive,
CCC(C(=O)OCCN(CC)CC)c1ccccc1 (centres undefined),inactive,inactive,inactive,inactive,inactive,inactive,,inactive,inactive
Nc1ccc(S(=O)(=O)O)cc1,inactive,inactive,inactive,inactive,inactive,inactive,inactive,inactive,inactive
COCC(O)CO (centres undefined),inactive,inactive,inactive,inactive,inactive,inactive,,inactive,inactive
Cc1cnc(C)c(C)n1,inactive,inactive,inactive,inactive,inactive,inactive,inactive,inactive,inactive
CCCCCC=CCC=CCCCCCCCC(=O)OCC,inactive,inactive,inactive,inactive,inactive,inactive,inactive,29.8 µM (active),inactive
CC1(C)O[C@@H]2C[C@H]3[C@@H]4CCC5=CC(=O)C=C[C@]5(C)[C@H]4[C@@H](O)C[C@]3(C)[C@]2(C(=O)CO)O1,inactive,inactive,inactive,inactive,inactive,inactive,,inactive,
CCOC(=O)[C@@H](C)Oc1ccc(Oc2nc3ccc(Cl)cc3o2)cc1,inactive,inactive,inactive,inactive,inactive,inactive,inactive,inactive,inactive
O=C(N/N=C/c1ccc([N+](=O)[O-])o1)c1ccc(O)cc1,inactive,inactive,inactive,inactive,inactive,inactive,inactive,,inactive
CCCOC(=O)c1ccc(C(=O)OCCC)nc1,inactive,inactive,inactive,inactive,inactive,inactive,inactive,inactive,inactive
CCC1(C)CC(=O)NC1=O (centres undefined),inactive,inactive,inactive,inactive,inactive,inactive,inactive,inactive,inactive
CCC(C)(O)CCC=C(C)C (centres undefined),inactive,inactive,inactive,inactive,inactive,inactive,inactive,inactive,inactive
